High-throughput results deposited in PubChem BioAssay by National Center for Advancing Translational Sciences (NCATS).
HP1b chromo inh = HTS for Inhibitors of HP1-beta Chromodomain Interactions with Methylated Histone Tails. Chromobox protein homolog 1 (Homo sapiens), P83916. AlphaScreen HP1-beta / biotin-H3K9me3 peptide binding. Potency, µM (titrated, usually from 114 µM), without a hit: top-dose activity change, negative = inhibition, actives largely listed as inhibitors. 390,000 compounds, 0.56% hits. AID 540317, 2011; note: potency is the fitted concentration of half-maximal effect; nearly all actives have a fitted effect of over 70% in size
Target sequence (P83916 whole entry, looked up): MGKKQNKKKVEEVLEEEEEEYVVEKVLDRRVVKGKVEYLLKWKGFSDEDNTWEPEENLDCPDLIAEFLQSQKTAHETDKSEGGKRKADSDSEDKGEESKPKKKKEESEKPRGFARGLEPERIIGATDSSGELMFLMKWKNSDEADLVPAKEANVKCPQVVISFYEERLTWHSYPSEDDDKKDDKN
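HP1-beta protein (50 nM final) preincubated 30 min at room temperature with biotinylated H3(1-18)K9me3 peptide (50 nM) in PBS pH 7.4, 0.01% Tween-20, then compound added for 30 min. AlphaScreen streptavidin donor/nickel chelate acceptor beads (10 ug/mL final), 30 min dark, luminescence read.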
CtBP-E1A inh = qHTS Assay for Inhibitors of the CtBP/E1A Interaction; AlphaScreen GST-E1A/His-CtBP binding, 1536-well; active compounds read low; activity change, % (concentration not given with the values); 340,000 compounds, 0.49% hits; CtBP / adenovirus E1A interaction (AlphaScreen); in the data active = activity change below about -65%; inconclusive = mostly about -30% to -63%; note: % is set by controls: 0 for no effect and ±100 for the full control effect
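Homogeneous bead-based format: GST-tagged E1A captured on glutathione donor beads, His-tagged CtBP on nickel acceptor beads; compounds precede bead addition by 2 h at 37 °C.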
JMJD2A Tudor = qHTS Assay for Inhibitors of JMJD2A-Tudor Domain. AlphaScreen JMJD2A-Tudor / H3K4me3 peptide binding. Potency, µM (titrated, usually from 114 µM), without a hit: at the highest dose activity change, negative = inhibition, hits mostly inhibitors. AID 504339, 2011. 390,000 compounds, 4.4% hits. Lysine-specific demethylase 4A (Homo sapiens), O75164; note: potency is the fitted concentration of half-maximal effect; % is set by controls: 0 for no effect and ±100 for the full control effect; nearly all actives have a fitted effect of over 50% in size
TDP1 block = qHTS Assay for Inhibitors of Tyrosyl-DNA Phosphodiesterase (TDP1); 350,000 compounds, 0.28% hits; Potency, µM (titrated, usually from 130 µM), for inactives: at the highest dose activity change, negative = inhibition, actives largely listed as inhibitors; AID 485290, 2010; Tyrosyl-DNA phosphodiesterase 1 (Homo sapiens), Q9NUW8; recombinant TDP1, AlphaScreen DNA substrate cleavage; note: potency is the fitted concentration of half-maximal effect; % is set by controls: 0 for no effect and ±100 for the full control effect; nearly all actives have a fitted effect of over 40% in size
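Recombinant human Tdp1 (E. coli-expressed, 1 nM final) preincubated with compounds 15 min at room temperature, then 5'-biotin/3'-phosphotyrosine-FITC DNA substrate (15 nM final) added for 5 min. AlphaScreen beads (10 ug/ml final) added 10 min; cleavage lowers signal.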
BAZ2B inh = qHTS Assay for Inhibitors of BAZ2B; AlphaScreen BAZ2B-H3K14Ac peptide displacement; Potency, µM (top dose mostly 114 µM), for inactives: top-dose activity change, negative = inhibition, usual class: inhibitors; 360,000 compounds, 4.4% hits; AID 504333, 2011; note: potency is the fitted concentration of half-maximal effect; % is set by controls: 0 for no effect and ±100 for the full control effect; nearly all actives have a fitted effect of over 60% in size
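Compounds, titrated to a top concentration of 110 uM, were incubated 30 min at room temperature with preformed BAZ2B/acetyl-K14 H3 peptide complex (50 nM each). Proximity signal was measured by AlphaScreen after 20 min with beads.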
Six1-Eya2 blk = qHTS Assay for Inhibitors of the Six1/Eya2 Interaction; activity change, % (no concentration beside the values); 360,000 compounds, 0.56% hits; AlphaScreen GST-Six1/His-Eya2 binding, biochemical; active compounds read low; Homeobox protein SIX1 (Homo sapiens) + Protein phosphatase EYA2 (Homo sapiens), …; in the data active = activity change below about -65%; inconclusive = mostly about -30% to -63%; note: % is set by controls: 0 for no effect and ±100 for the full control effect
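AlphaScreen with GST-Six1 and His-Eya2 (5X mix: 250 nM and 500 nM), glutathione donor and nickel acceptor beads; buffer 50 mM Tris pH 8.0, 300 mM NaCl, 1 mM TCEP; 1 h at 37 C in the dark.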
Active calls of the source: *; u = inconclusive; x = no result shown; [ ] = remark or other dose. Sampled rows, rich in hits. Any-hit rate of the full collection: about 5.3%. Unless noted, calls come from the whole dose curve; as a rule, active = well fitted inhibition curve with a large enough effect; inconclusive = small, poorly fitted or top-dose-only effect; inactive = no such curve, though single readings can be large or run the other way.

SMILES	HP1b chromo inh	CtBP-E1A inh	JMJD2A Tudor	TDP1 block	BAZ2B inh	Six1-Eya2 blk
Cc1c(Cl)cccc1N=Cc1ccc([N+](=O)[O-])s1	12%	u	-34%	2%	u	-67*
CC(C)(C)C1CCc2c(sc(NC(=O)c3cc4ccccc4c(=O)o3)c2C(N)=O)C1 (stereo not drawn)	8%	x	-3%	0%	4%[57.1 µM]	x
CCOc1ccc(NCc2cccn2-c2nnc(N3CCC(C(=O)NCCCN4CCCCC4CC)CC3)s2)cc1 (stereo not drawn)	-17%[57 µM]	x	28µM*	14%	u	u
COc1cccc(C(=O)Nc2ccc(Cl)c(-c3nc4ccccc4[nH]3)c2)c1	60%	x	-15%	6%	-25%	x
COc1ccc(NC(=O)CSc2nc(-c3cccc(C)c3)[nH]c2-c2ccccc2)cc1OC	-14%	x	u	10%	22µM*	x
COC(=O)c1c(C)n(-c2ccccc2)c2ccc(O)cc12	-7%	-12	u	6%	-35%	-11
COc1cccc(/C=N/n2c(COc3ccccc3)n[nH]c2=S)c1OC	-13%	x	28µM*	x	-32%	-9
CC(=O)N1c2ccccc2CC1C(=O)N1CCN(c2ccccc2)CC1 (stereo not drawn)	17%	x	u	1%	-1%	x
N/C(=N\OC(=O)COc1ccc(Br)cc1Cl)c1ccccn1	20%	1	79µM*	-1%	7%	0
O=C(Cn1sc2ccccc2c1=O)Nc1ccccc1	x	-25	x	x	x	12
O=[N+]([O-])c1cccnc1Sc1ccc(Br)cc1	u	-28	56µM*	x	x	u
Cc1cc(N(C)N)nc(NC(=O)NS(=O)(=O)c2ccccc2Cl)n1	25%[57 µM]	-94*	28µM*	x	28µM*	-74*
CCCCCC#CC[C@@H](O)/C=C/C=C/C=C\[C@@H](O)CCCC(=O)O	x	x	x	4%	x	x
CCc1ccccc1NC(=O)N1CCCn2nc(C)cc21	36%	x	7%	8%	-2%	x
COc1ccc(Cl)cc1-c1n[nH]c(=S)n1C1CCCCC1	15%	-3	35µM*	5%	-20%	-1
Cc1ccc(OCCCCNC2CCCC(C)C2C)c(C)c1 (stereo not drawn)	u	-3	20µM*	-8%	22µM*	0
O=C(Nc1ccc(S(=O)(=O)NC2=NCCCCC2)cc1)C1COc2ccccc2O1 (stereo not drawn)	22%	x	-19%	1%	-14%	6
S=c1[nH]nc(-c2cccnc2)n1Cc1ccccc1	11%	5	8.9µM*	-9%	-5%	2
COC(=O)NC(c1ccccc1)C(C(=O)OC)C(=O)OC (stereo not drawn)	x	x	x	4%[21 µM]	x	x
CCOc1ccc(CNC(=O)CCCn2c(=O)c3cccn3c3ccccc32)cc1	-17%	x	u	9%	-34%	x
COc1ccc(C(C)C)cc1S(=O)(=O)NCCCn1ccnc1	34%	-13	-12%	x	-26%	1
O=c1cc[nH]c2c1ccc1c(=O)cc[nH]c12	14%	-86*	u	x	-26%	-75*
O=c1cc(-c2ccccc2)c2cc(Cl)c3c(c2o1)CN(Cc1ccccc1)CO3	74%	x	-10%	5%	-1%	x
COc1cccc(CNc2ccccc2O)c1OCc1ccccc1F	45µM*	u	45µM*	11%	32µM*	u
COc1cccc(NC(=O)Cn2c(=O)n(Cc3nc(-c4ccccc4)no3)c(=O)c3ccccc32)c1	52%	x	1%	6%	-2%	x
SMILES	HP1b chromo inh	CtBP-E1A inh	JMJD2A Tudor	TDP1 block	BAZ2B inh	Six1-Eya2 blk
COc1ccc(-n2c(=O)c3ccccc3n(CC(=O)NCCc3ccccc3)c2=O)c(OC)c1	6%	x	-16%	3%	3%	x
COc1ccc2nc(NC(=O)C3CCN(S(=O)(=O)c4cccs4)CC3)sc2c1	17%	-26	100µM*	2%	-4%	-16
Nc1ccc([N+](=O)[O-])cc1O	x	x	x	6%	x	x
O=C(CCS(=O)(=O)c1cc(Br)cc2c1N(C(=O)C1CC1)CC2)N1CCN(c2cccc(C(F)(F)F)c2)CC1	2%	x	-15%	2%	-31%	x
Cc1nn(C(C)C(=O)NCCc2ccco2)c(=O)c2nn(-c3ccccc3)c(C)c12 (stereo not drawn)	1%	2	79µM*	4%	-18%	1
O=C(NCc1ccccn1)c1c(Cl)cccc1Cl	56%	0	21%	3%	0%	0
O=C(NN=Cc1c(O)ccc2ccccc12)c1ccc2c(c1)OCO2	36%	-21	-16%	-6%	x	-8
CC(C)Cn1c(-c2nn(C)cc2Cl)n[nH]c1=S	31%	1	8.9µM*	2%	-8%	-1
CC1CCN(C(=O)C(C)OC(=O)c2ccc(S(C)(=O)=O)c([N+](=O)[O-])c2)CC1 (stereo not drawn)	42%	x	-20%	0%	x	x
O=C(COc1ccc2ccc(=O)oc2c1)NCCCn1ccnc1	21%	4	-18%	1%	u	1
N#Cc1c(NC(=O)c2cc([N+](=O)[O-])ccc2N2CCOCC2)sc2c1CCCC2	-23%	-15	u	-3%	56µM*	-13
CCOC(=O)c1c(-c2cccc([N+](=O)[O-])c2)csc1NC(=O)C1CC1	-9%	-10	-28%	6%	-36%	u
CCOC(=O)c1c(C)[nH]c(N=Nc2cc(C(=O)O)cc(C(=O)O)c2)c1C	-21%	-1	-29%	x	u	-3
O=C(CN1C(=O)COc2ccc(S(=O)(=O)Nc3ccccc3)cc21)Nc1cccc(Cl)c1	25%	x	-20%	3%	-18%	x
COC(=O)c1ccc2c(=O)n(CCN3CCOCC3)c(=S)[nH]c2c1	18%	6	56µM*	2%	-1%	4
COc1ccccc1-c1cncnc1-n1ccnc1	x	x	x	22µM*	x	x
CCCC(C(=O)Nc1ccc2c(C)cc(=O)oc2c1)c1ccccc1 (stereo not drawn)	13%	-2	-24%	3%	56µM*	4
Cc1cccc(Nc2nc(-c3ccccc3)c3cc(C)ccc3n2)c1	149%	x	66%	-9%[12.3 µM]	83%	x
COc1ccc(/C=C/C(=O)OCC(=O)Nc2cc(S(=O)(=O)N(C)C)ccc2Cl)cc1	38%	6	-6%	0%	1%	10
